Reference: PubChem BioAssay AID463173 (ICCB-Longwood Screening Facility, Harvard Medical School, 2010)
Out of some 52,000 compounds screened, about 1,700 (3.3%) were called active. This is one part of a sample in which actives are shown more often than they occur. No stated cut-off is given here; in the data, active means survival mostly below about 52% (no sharp cut-off); inactive means mostly above about 56%.

The molecules below were run on Wild type (assay: S. aureus survival, RN4220 and DeltatarO strains – OD600, teichoic acid synthesis inhibitors, primary screen (AID 463173)). Conditions: S. aureus RN4220 wild type/DeltatarO growth, OD600, 18 h, active compounds read low, screened at 18.75 µg/mL (by protocol).

Row | SMILES | survival
1 | CCC(CC)N1CCN(S(=O)(=O)c2ccc(NC(C)=O)cc2)CC1 | 113% (inactive)
2 | CCC(C(=O)NC1CCCCC1)n1c(SCc2ccccc2F)nc2ccncc21 (stereo not given) | 73% (inactive)
3 | CCC(C(=O)NCc1ccccc1Cl)n1c(=O)c2cccn2c2ccccc21 (stereo not given) | 76% (inactive)
4 | CC1CCN(C(=O)CN(C)S(=O)(=O)c2ccc3ccccc3c2)CC1 | 115% (inactive)
5 | Cc1ccc2nc(Cl)c3cc(C(=O)N4CCCC(C)C4)sc3c2c1 (stereo not given) | -2% (active)
6 | Cc1cc(=O)n(Cc2c(F)cccc2Cl)c2c1c(C)nn2C | 71% (inactive)
7 | CCOC(=O)c1cnc2ccc(OCC)cc2c1Nc1ccc(OCc2ccccc2Cl)cc1 | 5% (active)
8 | COc1ccc(S(=O)(=O)N(CC(=O)N2CCC(C)CC2)c2ccc(C)cc2)cc1 | 89% (inactive)
9 | COc1ccc2c(c1)N(C)/C(=C1/SC(=S)N(C)C1=O)S2 | 122% (inactive)
10 | CCc1ccc(CNC(=O)c2sc3ncccc3c2-n2c(C)ccc2C)cc1 | -3% (active)
11 | CCCSc1ncc(Cl)c(C(=O)Nc2scc(-c3ccc(C)cc3)c2C(=O)OCC)n1 | 87% (inactive)
12 | Cc1ccc(NC(=O)CCC(=O)N2Cc3ccccc3Oc3ncccc32)cc1F | 82% (inactive)
13 | Cc1oc(-c2ccc(Cl)cc2)nc1CN1CCCC(C(=O)NCCc2ccccc2)C1 (stereo not given) | 29% (inactive)
14 | CCc1ccccc1NC(=O)CCCN1C(=O)CCn2nc(-c3cn(C)c4ccccc34)cc21 | 134% (inactive)
15 | CCc1ccc(NC(=O)C2CCN(S(=O)(=O)c3cccc(-c4noc(C)n4)c3)CC2)cc1 | 90% (inactive)
16 | Cc1cc(C)nc(SC2=CS(=O)(=O)c3ccccc32)n1 | 99% (inactive)
17 | CCCc1cc(=O)[nH]c(SCc2nc(-c3ccc(C)cc3)no2)n1 | 73% (inactive)
18 | N#Cc1c(N2CCOCC2)nc(N2CCOCC2)c2c1CCN(Cc1ccccc1)C2 | 112% (inactive)
19 | COCCCNC(=O)c1ccc(Cn2c(=O)c3ccccc3n(CC(=O)Nc3ccc(C)cc3C)c2=O)cc1 | 100% (inactive)
20 | COc1cccc(CCNC(=O)c2cnc3sc(N4CCCCCC4)nn3c2=O)c1 | 80% (inactive)
21 | O=C(CSc1nccn1Cc1ccc(F)cc1)Nc1nc2ccccc2s1 | 82% (inactive)
22 | COc1ccc(NC(=O)c2ccc(-c3nc(COc4ccccc4)c(C)o3)cc2)cc1 | 84% (inactive)
23 | COC(=O)c1ccn(-c2nc(-c3ccc(Cl)cc3)cc(C(F)(F)F)n2)n1 | 9% (active)

Row | SMILES | survival
24 | COc1ccc(NC(=O)N2CCN(S(=O)(=O)c3ccc4c(ccn4C)c3)CC2)c(OC)c1 | 87% (inactive)
25 | COc1ccc(Cl)cc1NC(=O)NCCn1c(=O)oc2ccc(C)cc21 | 62% (inactive)
26 | CC(C)Cn1c(-c2cccc(Br)c2)nc2ccccc21 | 27% (active)
27 | CCC(Oc1ccccc1)C(=O)Nc1cc(-c2cccc(C)c2)nn1-c1ccccc1 (stereo not given) | 89% (inactive)
28 | CCN1CCN(C(c2ccccc2)c2c(O)cc(C)n(CCOC)c2=O)CC1 (stereo not given) | 91% (inactive)
29 | COc1ccc(NC(=O)CSc2nnc(NC(=O)NC3CCCCC3)s2)cc1OC | 65% (inactive)
30 | CC(C)Oc1ccccc1-c1nc(SCC(=O)c2ccc(F)cc2)n[nH]1 | -5% (active)
31 | CCOc1cc(Br)c(C2C(C(=O)OC)=C(C)NC3=C2C(=O)c2ccccc23)cc1OCC (stereo not given) | 96% (inactive)
32 | Cc1oc(-c2cccc(Cl)c2)nc1CSCC(=O)NCc1ccccc1Cl | -1% (active)
33 | Cc1ccc(-c2noc(-c3ccc(N4CCN(C)CC4)c([N+](=O)[O-])c3)n2)cc1 | 85% (inactive)
34 | N#Cc1c(-n2ncnc2-c2ccc(Br)cc2)sc2c1CCCCC2 | 2% (active)
35 | CCOc1ccc(-c2cc3c(=O)n(CC(=O)Nc4cc(F)ccc4C)ccn3n2)cc1 | 68% (inactive)
36 | CCOc1ccc2nc(NCCCNC(=O)C3CCCO3)c(C#N)cc2c1 (stereo not given) | 105% (inactive)
37 | Cc1ccc(Cl)cc1-n1ncc2c(N3CCN(Cc4ccccc4)CC3)ncnc21 | 120% (inactive)
38 | CCC1CCCCN1CC(=O)N1CCCc2c1c(=O)oc1ccc(OCc3ccccc3)cc21 (stereo not given) | 3% (active)
39 | CCNc1nc(NCC)nc(N(n2cnnc2)S(=O)(=O)c2ccc(C)cc2)n1 | 45% (inactive)
40 | CCOC(=O)c1c(C)[nH]c(C)c1S(=O)(=O)NCC(=O)Nc1cc(Cl)ccc1OC | -6% (active)
41 | Cc1ccc(OCCn2c(COc3ccc(Cl)cc3)nc3ccccc32)cc1 | 74% (inactive)
42 | Cc1ccc(NCc2cccn2-c2nnc(N3CCC(C(=O)NC(C)C)CC3)s2)cc1 | 121% (inactive)
43 | Cc1oc2ncn(CC(C)C)c(=O)c2c1C(=O)N1CCN(c2ccc(F)cc2)CC1 | 57% (inactive)
44 | Cc1ccn2c(Nc3ccccc3C)c(-c3ccncc3)nc2c1 | 80% (inactive)
45 | CCOC(=O)C1(C)C=C(Nc2cccc(C)c2)C(=O)N1c1ccccc1 (stereo not given) | 51% (inactive)
46 | COc1ccc(C)cc1NC(=O)CN1C(=O)CSc2ccc(S(=O)(=O)N3CCCC3)cc21 | 93% (inactive)

Row | SMILES | survival
47 | CCc1nc(Nc2ccc(F)c(Cl)c2)c2c3c(sc2n1)CCCC3 | -1% (active)
48 | Cc1ccccc1-c1nc(CS(=O)CC(=O)N2CCN(c3cc(Cl)ccc3C)CC2)c(C)o1 (stereo not given) | 10% (active)
49 | CCn1c2ccccc2c2cc(CN3CCN(Cc4cccc(Cl)c4)CC3)ccc21 | 0% (active)
50 | CC1CCCN(C(=O)CSc2c3c(nc4cc(Cl)ccc24)CCCC3)C1 (stereo not given) | -1% (active)
51 | CCCn1c2ccccc2c2cnn(CC(=O)NCCc3ccc(S(N)(=O)=O)cc3)c(=O)c21 | 134% (inactive)
52 | CCN(CC)C(=O)c1c(NC(=O)c2ccccc2F)sc2c1CCC(C(C)(C)C)C2 (stereo not given) | -3% (active)
53 | COc1cc(CNCCSc2nnnn2C)ccc1OCc1ccccc1C | 68% (inactive)
54 | CCCn1c(=O)c2sccc2n2c(CCCC(=O)NCCOC)nnc12 | 97% (inactive)
55 | O=C(CCc1ccccc1)Nc1ccccc1 | 105% (inactive)
56 | CCCCOc1ccc(CNC(=O)c2cnc3sc(N4CCC(C)CC4)nn3c2=O)cc1 | 127% (inactive)
57 | CC(C)CCNc1ccc(-c2ccc(Cl)cc2)nn1 | 106% (inactive)
58 | COc1ccc(CCC(=O)NCc2nc3cccnc3n2Cc2cccc(OC)c2)cc1 | 73% (inactive)
59 | CCCn1c2ccccc2c2cnn(CC(=O)NCCCN3CCCCC3)c(=O)c21 | 78% (inactive)
60 | CCOc1ccc(-c2nn(-c3ccc(F)cc3)c3c2cnc2ccc(F)cc23)cc1 | 86% (inactive)
61 | COc1cc(NC(=O)c2nc3ccccc3nc2N2CCCCC2)cc(OC)c1OC | 82% (inactive)
62 | O=C(C1CCN(S(=O)(=O)c2ccccc2)CC1)N1CCCCC1 | 96% (inactive)
63 | CCOc1cccc2sc(NC(=O)CS(=O)(=O)c3ccc(C)cc3)nc12 | 72% (inactive)
64 | CCc1nn2c(=O)cc(COC(=O)c3cccc(NC(=O)c4ccccc4C)c3)nc2s1 | 91% (inactive)
65 | COc1ccc(C(=O)c2cnc3ccc(C)cc3c2S(=O)(=O)c2ccccc2)cc1 | 79% (inactive)
66 | COc1ccc(NC(=O)C(C)N2Cc3ccccc3C2=O)cc1OC (stereo not given) | 75% (inactive)
67 | CCNC(=O)C1CCN(Cc2cc3ccccc3n2Cc2ccc(C)cc2)CC1 | 85% (inactive)
68 | COc1cc(NC(=O)c2sc3nc4n(c(=O)c3c2C)CCCCC4)cc(OC)c1OC | 80% (inactive)
69 | COc1ccc(OC)c(NC(=O)c2nc(SCc3ccc(F)cc3)ncc2Cl)c1 | 100% (inactive)

Row | SMILES | survival
70 | CCc1nn(CC(=O)NC(C)c2ccccc2)c(=O)c2cc3sccc3n12 (stereo not given) | 91% (inactive)
71 | CCc1ccc(NC(=O)CSc2nc3c(sc4ccccc43)c(=O)n2CCCOC(C)C)cc1 | 80% (inactive)
72 | Cc1ccc(S(=O)(=O)c2nc(-c3ccc(F)cc3)oc2N2CCN(c3ccccc3)CC2)cc1 | 115% (inactive)
73 | O=C1CC(c2ccccc2)Sc2ccccc2N1Cc1ccccc1F (stereo not given) | 96% (inactive)
74 | Cc1cc(OCCCn2c(CCNC(=O)C3CCCCC3)nc3ccccc32)ccc1Cl | 0% (active)
75 | COc1cc(NC(=O)Nc2nnc(N3CCCCCC3)s2)cc(OC)c1 | 78% (inactive)
76 | O=C(NCCc1ccccc1Cl)C1CCN(c2nc3ccccc3nc2C(F)(F)F)CC1 | 10% (active)
77 | CC(C)N(Cc1ccccc1)C(=O)CN1C(=O)CSc2ccc(S(=O)(=O)N3CCCC3)cc21 | 100% (inactive)
78 | CCOc1ccc(S(=O)(=O)N(CC(=O)NCc2ccccc2OC)c2ccccc2)cc1 | 58% (inactive)
79 | C=Cc1ccc(CN2C(=O)N(c3ccc(C)c(C)c3)S(=O)(=O)c3ccccc32)cc1 | 71% (inactive)
80 | O=C(Nc1ccc(NC(=O)c2cc3ccccc3o2)cc1)c1ccccc1 | 80% (inactive)
81 | O=C(CSc1nnc(-c2ccccc2F)o1)Nc1cccc(C(F)(F)F)c1 | 60% (inactive)
82 | CC1CCCN(c2ccc(C(=O)NCc3ccccc3)cn2)C1 (stereo not given) | 103% (inactive)
83 | O=C(Nc1nc2ccccc2n1CCOc1ccccc1Cl)c1ccccc1 | 36% (inactive)
84 | COc1cc(Nc2nc(-c3ccc(OC)c(OC)c3)nc3ccccc23)cc(OC)c1 | 0% (active)
85 | Clc1ccc2nc(-c3ccc(Br)o3)c(Nc3ccc4c(c3)OCCO4)n2c1 | 93% (inactive)
86 | Cc1cccc(NC(=O)c2cc3c(C)nn(-c4ccccc4)c3s2)c1 | -2% (active)
87 | COc1ccccc1CNC(=O)CN1C(=O)CSc2ccc(S(=O)(=O)N3CCCCC3)cc21 | 83% (inactive)
88 | COc1cccc(OCc2nnc(SCC(=O)O)o2)c1 | 98% (inactive)
89 | Cc1c(Cl)cccc1NC(=O)CSc1nc2ncccc2o1 | 1% (active)
90 | CCCNC(=O)Cn1c(=O)c2cccn2c2cccnc21 | 89% (inactive)
